High-throughput results as filed in PubChem BioAssay.
Compounds with a hit are over-represented: about 1% of the library has one in this group of screens.
EBNA-1 inhibitor = blocks EBNA-1 binding to DNA. EBNA-1 DNA binding, fluorescence polarization. 0.34% of 300,000 active. inhibition, % at 14.8 µM; in the data active means inhibition above about 28%
MEX-5 binding = C. elegans MEX-5 TCR-2 RNA binding activity; Q9XUB2; activity score (negative = inhibition of binding), % at 10 µM; 0.38% of 300,000 active; AID 1832; MEX-5/FITC-TCR2 RNA binding, fluorescence polarization; stronger effect = lower value;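 active means inhibition past about -25% in most replicates, and total fluorescence under double the plate's negative control median, limit read from the data; inconclusive means replicates evenly split on the limit, or fluorescence at least double controls; inactive means too little inhibition in most replicates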
Target sequence (Q9XUB2 whole entry, looked up): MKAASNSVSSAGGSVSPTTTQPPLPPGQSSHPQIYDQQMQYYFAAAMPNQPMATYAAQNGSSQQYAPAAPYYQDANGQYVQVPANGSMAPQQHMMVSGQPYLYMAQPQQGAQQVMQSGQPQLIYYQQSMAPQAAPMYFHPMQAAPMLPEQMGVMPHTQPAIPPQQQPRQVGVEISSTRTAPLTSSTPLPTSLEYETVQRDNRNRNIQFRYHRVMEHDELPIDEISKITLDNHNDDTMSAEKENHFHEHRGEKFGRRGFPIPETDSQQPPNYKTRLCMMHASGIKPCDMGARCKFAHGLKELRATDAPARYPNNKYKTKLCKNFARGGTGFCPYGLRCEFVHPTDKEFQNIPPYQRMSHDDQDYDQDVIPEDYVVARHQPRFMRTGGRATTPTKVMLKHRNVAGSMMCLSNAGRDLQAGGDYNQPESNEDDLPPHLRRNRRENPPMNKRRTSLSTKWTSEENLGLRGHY
ZTA DNA inh = blocks Epstein-Barr virus ZTA, an EBNA-1 counter-screen; ZTA-DNA binding, fluorescence polarization; P03206; AID 2234; inhibition, % at 11 µM; 0.15% of 320,000 active; in the data active means inhibition above about 33%
EBV gp42 inh = EBV gp42 inhibition. Q1HVG2. Fluorescence polarization binding assay, mP read-out. inhibition, % (tested at 21.74 µM). 0.42% of 220,000 active. AID 1085; in the data active means inhibition above about 50%
Hits are given with their value; – = inactive; ? = inconclusive; · = no result shown.

SMILES | EBNA-1 inhibitor | MEX-5 binding | ZTA DNA inh | EBV gp42 inh
Cc1cc(O)c(-c2cc(O)c(C)cc2O)cc1O | – | -79.8 | – | –
N#Cc1c(NC(=O)/C=C/C(=O)O)sc2c1CCN(Cc1ccccc1)C2 | – | -29 | – | ·
O=C1/C(=C/c2ccco2)Oc2c1ccc(O)c2CN1CCCCC1 | – | ? | – | 51.0
COc1ccc(/C=C/C(=O)NC(=S)Nc2ccc(S(=O)(=O)N=C(N)N)cc2)cc1OC | 58 | – | 40 | ·
COc1ccccc1N1CC(C(=O)OCC(=O)Nc2c(C)cccc2C)CC1=O (stereo not given) | – | – | – | ·
CC(C)OC(=O)c1c2c(n3ccccc13)C(=O)c1ccccc1C2=O | – | -31 | – | 88
Cn1c(=O)c(NC2CCCCC2)c2c3c(cccc31)C(=O)c1ccccc1-2 | · | · | · | 139
O=C1c2ccccc2C(=O)c2[nH]c(=O)[nH]c21 | – | -55 | – | ·
Cc1nn(-c2ccccc2)c2c1C(c1ccc([N+](=O)[O-])cc1)N1C(=N2)C(=O)Nc2ccccc21 (stereo not given) | – | – | – | –
CCN(CC)S(=O)(=O)c1ccc(C(=O)N2CCN(CCN3C(=O)c4cccc5cccc(c45)C3=O)CC2)cc1 | – | – | – | –
COc1cc(N2CCCC2)c(OC)cc1/C=C(/C#N)c1cccc(F)c1 | – | – | – | 108
CN1CC=C2C(C#N)=C(N)C(C#N)(C#N)C(c3cccc(Cl)c3Cl)C2C1 (stereo not given) | – | -29 | – | 86
Cc1ccc(CNC(=O)c2ccc(-n3cccc3)cc2)cc1 | · | – | · | 51
COc1ccc(C(=O)NC2CCN(CC(=O)Nc3c(C)cccc3C)CC2)cc1OC | – | – | – | ·
CCc1cccc(NC(=O)CN(c2ccc(C)cc2)S(=O)(=O)c2c(C)noc2C)c1 | – | – | – | ·
Cc1cc(C)c(S(=O)(=O)Nc2cc(SCC(=O)O)c(O)c3ccccc23)cc1C | – | -56 | – | –
N#CC1=C(N)C(C#N)(C#N)[C@H](c2ccoc2)[C@H]2CN(Cc3ccccc3)CC=C12 | – | -46 | – | 90
N#CC1=C(N)OC2=C(CC/C2=C\c2ccccc2)C1c1ccccc1 (stereo not given) | – | – | – | 94.6
COc1ccc(CNC(=O)C2CCN(c3nnc(N4CCCC4=O)s3)CC2)cc1 | – | – | – | ·
CN1CCN(C(=O)/C(=C/c2cn(S(=O)(=O)N(C)C)c3ccccc23)NC(=O)c2ccccc2)CC1 | – | – | – | ·
Cc1ccc(N2CC(C(=O)Nc3nnc(SCC(N)=O)s3)CC2=O)cc1 (stereo not given) | – | – | – | ·
N#Cc1sc2nc(-c3cccs3)cc(-c3ccc(Cl)cc3)c2c1N | – | – | – | –
O=C1NC(=Nc2ccc(Cl)cc2)/C(=C/c2ccco2)S1 | – | – | – | 61.7
O=C(Nc1ccc2nc(-c3ccco3)c(-c3ccco3)nc2c1)NC1CC1 | · | – | · | –
CCCCN(C1CCS(=O)(=O)C1)S(=O)(=O)c1ccc(OC)c(OC)c1 (stereo not given) | – | – | – | ·
SMILES | EBNA-1 inhibitor | MEX-5 binding | ZTA DNA inh | EBV gp42 inh
Cc1ccc(NCC(=O)N/N=C/c2ccc(C(=O)O)cc2)cc1 | – | -61 | – | –
CCOc1ccc(/C=c2\sc3nc(-c4ccco4)nn3c2=O)cc1OCC | – | -31 | – | –
Cc1cc(-c2csc(N)n2)c(C)n1C | – | -47 | – | –
O=C(NCCCO)Nc1ccc2nc(-c3ccco3)c(-c3ccco3)nc2c1 | – | · | 58 | 67
CCc1c(C(=O)NNC(=S)Nc2ccc(S(=O)(=O)Nc3ncccn3)cc2)csc1C | – | -48 | – | ·
CCc1ccccc1NC(=O)COC(=O)C1C2CC3OC(=O)C1C3C2 (stereo not given) | – | – | – | ·
Cc1nc2nc(-c3cccs3)cn2nc1C | – | – | – | 68
CCOC(=O)C(=O)/C(=C\N(C)C)c1onc(-c2ccccc2)c1C(=O)OC | – | – | – | 131.8
Cc1ccc(-n2c(C)cc(/C=N/NC(N)=S)c2C)cc1 | – | – | – | –
Cc1ccc(C(=O)/C=C/c2ccc(-c3ccc(C)cc3)o2)cc1 | – | – | – | –
CC(C)Oc1ccc(CNC(=O)c2cc(S(=O)(=O)N3CCOCC3)cn2C)cc1 | – | – | – | ·
Cc1nn(-c2ccccc2)c2c1C(c1ccc(O)c(O)c1)N1C(=N2)C(Nc2ccccc2)=Nc2ccccc21 (stereo not given) | – | – | – | 85
CCN(CC)S(=O)(=O)c1ccc(C(=O)/C=C/c2ccc(-c3ccc([N+](=O)[O-])cc3)o2)cc1 | – | – | – | 86
O=c1c(-c2ccccc2)c(O)c2ccccc2n1-c1ccccc1 | – | – | – | ·
CC(C)Nc1nc(Cl)nc(N(C#N)CN2C(=O)c3ccccc3S2(=O)=O)n1 | – | – | – | 52
COCCN=c1scc(-c2ccco2)n1/N=C/c1ccc(O)c(O)c1O | – | · | – | 74
COc1cccc(-c2ncc3ccccc3c2COC(=O)CCC(=O)O)c1 | · | · | – | ·
COCCn1c(=NC(=O)c2sc3ccccc3c2Cl)sc2cc(S(N)(=O)=O)ccc21 | – | – | – | –
Cc1ccc(C2C3CN(C(C)C)CC=C3C(C#N)=C(N)C2(C#N)C#N)cc1 (stereo not given) | – | -28 | – | 89
COc1cc2c(cc1OC)CC(C(=O)NCc1ccccc1)NC2 (stereo not given) | – | – | – | ·
NC(=S)N/N=C/c1cccc(O)c1O | – | -38 | – | –
CCOc1ccccc1-c1c2cc(O)c(=O)cc-2oc2cc(O)c(O)cc12 | · | · | · | 153
COc1cc(/C=N/NC(=O)c2ccccc2)ccc1O | – | – | – | –
CCOc1ccccc1NS(=O)(=O)c1ccc2oc(=O)ccc2c1 | – | – | – | ·
O=C1[C@H]2[C@@H](C3CC3)N3C(=O)CN(Cc4ccccn4)C(=O)[C@@]3(Cc3ccccc3)[C@H]2C(=O)N1c1ccccc1 | – | – | – | ·
SMILES | EBNA-1 inhibitor | MEX-5 binding | ZTA DNA inh | EBV gp42 inh
Cc1c(NS(=O)(=O)c2cc(Br)cc3c2N(C(=O)C2CC2)CC3)c(=O)n(-c2ccccc2)n1C | – | – | – | –
Cc1cccc(N=C2NC(=O)S/C2=C\c2ccco2)c1 | – | – | – | –
Cc1ccc(S(=O)(=O)CCSc2nc(C)cc(C(F)(F)F)c2C#N)cc1 | – | -54 | – | –
COc1ccc(C2CC(=O)C(C=NCCCO)=C(O)C2)cc1 (stereo not given) | – | -26.7 | – | ·
CC1=CC2=NC(=O)/C(=C\c3cc(C)n(-c4ccccc4)c3C)C(=N)N2O1 | – | – | – | –
O=C(NN1C(=O)c2ccccc2NC1c1ccccn1)c1ccc(Br)cc1 (stereo not given) | – | -30 | – | –
CCNc1c2c3c(cccc3n(C)c1=O)C(=O)c1ccccc1-2 | – | ? | – | –
Cc1cccc(C2Nc3ccccc3C(=O)N2NC(=O)c2ccc([N+](=O)[O-])cc2)n1 (stereo not given) | – | -54 | – | –
CCCn1c(O)c(N=Nc2ccc3ccccc3n2)c2ccccc21 | – | – | – | 63
CCOc1ccccc1N(C)C(=O)c1cn(C)c(=O)c2ccccc12 | – | – | – | ·
COc1cc(C2(c3ccc(O)c(OC)c3)C(=O)Nc3c(C)cc(Br)cc32)ccc1O | – | – | – | ·
C#CCOCCOCCOCCNc1nc(N2CCN(C(=O)CCCCCCCCCCNC(=O)[C@H](CCCCN)n3cc(CCO)nn3)CC2)nc(N2CCN(C(=O)CCCCCCCCCCNC(=O)[C@H](CCCCN)n3cc(CCCC(=O)O)nn3)CC2)n1 | – | · | – | ·
COc1ccc(CCNC(=O)CCNC(=O)N2CC(=O)Nc3ccccc32)cc1 | – | – | – | ·
Cc1nn(-c2ccccc2)c(N2CCCC2)c1/C=N/NC(=O)c1cc(-c2cccnc2)nc2ccccc12 | – | -28 | – | –
